# Data taken from PubChem BioAssay (NCI).
# Compounds without any hit were thinned out: in the full panel of roughly 83,000, 20% have a hit.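 Note: values are percent growth. 100 is the growth of untreated cells, values between 100 and 0 indicate rising inhibition; between -100 and 0 indicates cell death.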 A number with no mark means an inactive call. The source made the active and inactive calls. How the source made its calls: active means growth percent below 10; inactive means the rest.
# Key:
# Test in all cases: NCI-60 one-dose screen, 48 h (100 = growth as untreated, 0 = no growth, -100 = all killed)
# [1] = tested on: NCI-H23 lung; conditions: 10 µM unless noted
# [2] = tested on: NCI-H226 lung; conditions: 10 µM unless noted
# [3] = tested on: NCI-H322M lung; conditions: 10 µM unless noted
# [4] = tested on: HOP-62 NSCLC; conditions: 10 µM unless noted
# [5] = tested on: HOP-92 NSCLC; conditions: 10 µM unless noted
# [6] = tested on: A549/ATCC NSCLC; conditions: 10 µM unless noted
# [7] = tested on: 786-0 renal; conditions: 10 µM unless noted
# [8] = tested on: COLO 205 colon; conditions: 10 µM unless noted
# [9] = tested on: NCI-H522 lung; conditions: 10 µM
SMILES,growth [1],growth [2],growth [3],growth [4],growth [5],growth [6],growth [7],growth [8],growth [9]
COc1ccc(C2=NN(C(C)=O)C(c3cccc(Nc4ccnc5cc(Cl)ccc45)c3)C2)cc1 (configuration not stated),60.7%,74.5%,63.9%,38%,32.7%,45.5%,58.6%,19.1%,–
COc1cccc(C=Nc2cc(C(C)C)c(O)cc2C)c1O,95.2%,93%,95.3%,95%,82.3%,109%,106%,98.6%,–
CCCCN=C(N)c1ccc(OCCSCCOc2ccc(C(N)=NCCCC)cc2)cc1,40.4%,59.2%,69.2%,67.7%,40.1%,19.5%,82.5%,7.64% (active),–
COCCCNS(=O)(=O)c1ncnc2nc[nH]c12,96.4%,134%,119%,93.4%,120%,–,98.9%,112%,119%
COc1cc2c(cc1OC)C(=O)/C(=C/c1cccc(OCC(=O)c3ccccc3)c1)C2,90.8%,86.1%,75%,105%,40.9%,–,91.2%,119%,48.3%
COc1ccc(C(=O)COc2cccc(/C=C3\CSc4ccc(Cl)cc4C3=O)c2)cc1,87.1%,75.1%,93.5%,95.8%,68%,–,97.3%,123%,61.7%
CCCCCCC(CC#N)(CCC)CCCC (configuration not stated),110%,96.7%,113%,111%,73.9%,103%,108%,129%,–
COc1ccc(C2=NN(C(C)=O)C(c3c(C)nn(-c4ccccc4)c3N3CCOCC3)C2)cc1 (configuration not stated),100%,92.1%,101%,87.9%,86.9%,85.5%,93%,90.9%,–
COc1ccc(OC)c2c1CCC1(C2)NC(=O)NC1=O (configuration not stated),106%,102%,107%,95.2%,69.3%,98.9%,113%,98.9%,–
CCc1ccc(-c2nc(SCC(=O)NC3CCCCC3)n[nH]2)cc1,55%,67.8%,78.4%,94.6%,67.6%,–,73.4%,122%,73.6%
COC(=O)[C@H](Cc1cn(C)cn1)NC(=O)[C@H](C)NC(=O)Nc1cc(C(F)(F)F)cc(C(F)(F)F)c1,-60.9% [100 µM] (active),-33.9% [100 µM] (active),-54.6% [100 µM] (active),-95.3% [100 µM] (active),-95.3% [100 µM] (active),-25% [100 µM] (active),-80.8% [100 µM] (active),-92% [100 µM] (active),–
COc1ccc2c(c1)CC/C(=C\c1ccc(OCC(=O)Nc3nc4ccccc4s3)cc1)C2=O,79.5%,90.4%,98.6%,83.2%,61.1%,–,92.3%,122%,85.4%
N#Cc1c(-c2ccc(F)cc2)n2c(nc1=O)SC(=O)C2=O,98.6%,87.2%,104%,120%,96.6%,–,100%,134%,103%
CCN(CC)CCNCC(=O)Oc1ccc(/C=C/C(=O)CC(=O)/C=C/c2ccc(OC(=O)CNCCN(CC)CC)c(OC)c2)cc1OC,5.35% (active),21%,55.4%,34%,39.1%,38.2%,-34.9% (active),17.1%,–
O=C(NC1CCS(=O)(=O)C1)c1ccc(C(=O)c2ccccc2)cc1 (configuration not stated),98.9%,94.5%,128%,101%,101%,–,101%,102%,90.9%
COc1cc(/C=C\C(C)=N\Nc2ccccc2)ccc1O,91.2%,109%,128%,67.5%,100%,80.7%,97.4%,111%,–

SMILES,growth [1],growth [2],growth [3],growth [4],growth [5],growth [6],growth [7],growth [8],growth [9]
O=C(N/N=C/c1ccc(Cl)cc1Cl)c1ccccc1Nc1cccc(C(F)(F)F)c1,70.5%,50%,86.2%,57.9%,-0.368% (active),–,74.9%,109%,67%
Cc1[nH]cnc1/C=C1\SC(N2CCCCC2)=NC1=O,101%,96.2%,123%,105%,100%,96.8%,94.7%,114%,–
CC1Cc2ccccc2N1C(=O)c1ccc(C(=O)c2ccccc2)cc1 (configuration not stated),98.3%,78.1%,91.2%,80.5%,92%,–,86.7%,97.1%,77.3%
Nc1ccc(Oc2c(F)c(F)c(Oc3ccc(N)cc3)c(F)c2F)cc1,96.5%,104%,-4.94% (active),101%,80.5%,–,106%,108%,90.4%
CC(=O)Nc1cc2c3c(cccc3c1)-c1ccccc1-2,89.1%,37.4%,79.9%,103%,78.9%,34%,50.4%,107%,–
O=C(Nc1cccc(-n2cc(-c3ccncc3)c(-c3cc(O)cc(Cl)c3)n2)c1)Nc1ccc(Cl)c(Cl)c1,-20.5% (active),14.5%,19.5%,-44.2% (active),-30.5% (active),3.96% (active),-72.1% (active),22.4%,–
O=C(CSc1ncc(-c2ccccc2)n1-c1ccccc1)Nc1ccc(-c2nc3ccccc3s2)cc1,62.6%,103%,90.1%,73.1%,95.6%,20.3%,69.8%,103%,–
N#Cc1ccc(-c2csc(Nc3ccc4nc5n(c(=O)c4c3)CCC5)n2)cc1,105%,105%,104%,108%,169%,101%,104%,109%,–
O=C(Nc1nn2c(-c3cc(C(F)(F)F)cc(C(F)(F)F)c3)nnc2s1)C1CCCC1,-2.97% (active),9.1% (active),4.33% (active),8.91% (active),-24.2% (active),7.1% (active),–,-82.5% (active),–
Cc1ccccc1NC(=O)N/C(N)=N/c1nc2ccccc2s1,31.8%,21%,39.2%,40.7%,126%,22.7%,30.7%,6.68% (active),–
COc1ccc2c(c1)sc1nc(-c3ccc(N(C)C)cc3)cn12,99.2%,139%,98.2%,105%,34.3%,96.6%,89.7%,93.7%,–
COc1cc(NC(=O)NCc2ccco2)ccc1-c1ccc(NC(=O)NCc2ccco2)cc1OC,49.4%,14.1%,49.5%,33.8%,23%,34.6%,40.1%,64.9%,–
CC(=O)Nc1ccc(C(=O)COc2cccc(/C=C3\CCc4ccccc4C3=O)c2)cc1,84.4%,70.7%,105%,104%,70.8%,–,92.9%,130%,63.1%
COc1cc(/C=C/C(=O)c2c(C)n([O-])c3ccccc3[n+]2=O)cc(OC)c1OC,54.9%,86.5%,49%,105%,-0.517% (active),51.4%,65.9%,55.9%,–
O=C(NC1CCCCC1)c1ccc(Nc2ncnc3c2cnn3-c2ccccc2)cc1,72%,19.1%,64%,-66.5% (active),37.7%,16.6%,72.1%,65.4%,–
